An excerpt weighted towards active compounds, which were near 2.4% of everything screened.
D2 ag-1 = D2 dopamine receptor (human) agonism | HEK293 T-REx D2 cells, calcium flux agonist mode | activation, % at 2 µM | hit rate 0.53% among 340,000 | AID 485358;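 active means activation over 3 SD above normal in the single-dose calcium agonist read, cut at about 30% in these data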; further: 0% is about no effect
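Tetracycline-induced HEK293 T-REx cells with force-coupled D2 receptor, plated overnight at 30 C, loaded with no-wash calcium dye. After a 10 s baseline, compound was pin-added and calcium flux read kinetically for 180 s; calcium rises flagged agonists.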
D2 antagonist = D2 dopamine receptor (human) antagonism; HEK293 TREx D2 cells, calcium flux, dopamine EC80; hit rate 2% among 340,000; inhibition, % at 10 µM; AID 485344; in the data active means inhibition above about 30%; inactive means below that, where a call was filed; further: 0% is about no effect
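Measurement of antagonist activity uses fluorescent calcium dye in inducible HEK293 T-REx D2 cells: 10 s baseline, compound addition with 180 s read, EC80 dopamine addition with a further 180 s read.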
D2 PAM-1 = potentiates the human D2 dopamine receptor allosterically; P14416; DiscoveRx D2 beta-arrestin cells, luminescence, 90 min; 100% = 57 uM dopamine signal; potentiation, % (no concentration beside the values); hit rate 0.23% among 360,000; AID 624464; in the data active means potentiation above about 50%; inconclusive means mostly about 30% to 49%
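PathHunter beta-arrestin assay in DiscoveRx D2 cells. Compounds were added with an EC20 of dopamine (50 nM final) for 90 min at 37 deg C. Luminescence was read 1 h after detection reagent, with 57 uM dopamine as the EC100 control.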
D2 PAM-2 = positively modulates the human D2 dopamine receptor allosterically | AID 485347 | P14416 | potentiation, % at 10 µM | HEK293 T-REx D2, calcium flux, EC20 dopamine potentiation | hit rate 0.34% among 340,000;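 active means potentiation over 3 SD above the plate norm, cut at about 30% in these data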; further: 0% is about no effect
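Calcium flux readout, no-wash dye, 1 read/s. Inducible HEK293 Trex D2 line, overnight 30 C. Compound alone 180 s (agonist flags), then EC20 dopamine, another 180 s to score potentiation.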
D2 ag-2 = agonists of human D2 dopamine receptor (beta-arrestin). DiscoveRx PathHunter D2 beta-arrestin, luminescence, 90 min; 100% = 57 uM dopamine signal. hit rate 0.084% among 360,000. activation, % (no concentration beside the values). P14416. AID 624465; in the data active means activation above about 40%; inconclusive means between about 15% and that limit
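DiscoveRx PathHunter D2 beta-arrestin cells (2,100/well) attached overnight, then compound-stimulated 90 min at 37 C in HBSS/10 mM HEPES/0.1% Tween-20 buffer; beta-galactosidase complementation read by luminescence after 1 h at ambient temperature. Dopamine 57 uM final (EC100) as control.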
D3 ag = confirmation of human D3 dopamine receptor agonists, beta-arrestin | shares compounds with D2 ag-1 | DiscoveRx D3 beta-arrestin cells, luminescence, 90 min | Potency, µM (titrated, usually from 76.9 µM), without a hit: top-dose activation, usual class: activators | hit rate 4% among 2,300 | AID 720506;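 further: potency means the concentration at half of the fitted maximal effect; 100% = dopamine control response; nearly all actives have a fitted effect of over 70% in size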
Target sequence (P35462 whole entry, looked up): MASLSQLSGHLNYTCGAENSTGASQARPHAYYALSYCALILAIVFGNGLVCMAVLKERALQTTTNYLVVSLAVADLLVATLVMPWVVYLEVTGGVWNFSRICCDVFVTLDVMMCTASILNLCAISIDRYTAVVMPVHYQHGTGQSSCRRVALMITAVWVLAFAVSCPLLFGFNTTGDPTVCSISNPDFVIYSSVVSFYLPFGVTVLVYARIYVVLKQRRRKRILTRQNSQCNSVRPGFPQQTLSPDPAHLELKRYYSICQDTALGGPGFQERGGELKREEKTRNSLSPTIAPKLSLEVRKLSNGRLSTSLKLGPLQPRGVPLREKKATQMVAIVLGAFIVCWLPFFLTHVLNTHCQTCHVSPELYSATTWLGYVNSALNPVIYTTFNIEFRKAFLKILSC
D2 ag-3 = activates human D2 dopamine receptor in D3 counterscreen; shares compounds with D2 ag-1; AID 720507; DiscoveRx PathHunter D2 beta-arrestin, luminescence, 90 min; response scale: percent relative to full dopamine signal; Potency, µM (titrated, usually from 76.9 µM), inactives show at the highest dose activation, most hits filed as activators; hit rate 5.9% among 2,300; further: potency means the concentration at half of the fitted maximal effect; % of control where 0% means no effect; nearly all actives have a fitted effect of over 70% in size
* marks the source's active call; other numbers are inactive results. Unless noted, the call rests on the fitted dose curve; in most records, active means well fitted activation curve with a large enough effect; inconclusive means small, poorly fitted or top-dose-only effect; inactive means flat fitted curve, though single readings scatter.

What do the screens show for `CCOC(=O)c1ccc(Nc2nn3c(=O)c4ccccc4nc3s2)cc1`?
D2 ag-1: 0.0; D2 PAM-2: 2.6

How did COc1ccc(OCC(O)CN2CCN(c3ccccc3)CC2)cc1 (configuration not stated) do in these assays?
D2 ag-1: 88.5*; D2 antagonist: -3.7; D2 PAM-1: -25.5; D2 PAM-2: -22.2; D2 ag-2: inconclusive; D3 ag: inconclusive; D2 ag-3: inconclusive

Results for CCOc1ccc(Cl)cc1/C=C1/C(=O)ON=C1C ?
D2 ag-1: -0.1; D2 antagonist: -6.5; D2 PAM-1: 1.2; D2 PAM-2: -2.5; D2 ag-2: -2.3

How did COc1ccc(NC(=O)CCNC(=O)c2ccco2)cc1OC do in these assays?
D2 ag-1: 0.2; D2 antagonist: -11.4; D2 PAM-1: -9.2; D2 PAM-2: -10.7; D2 ag-2: -4.0

How did CC1CCCCN1CCCNC(=O)CN1C(=O)c2cccnc2Oc2ccc(Cl)cc21 (configuration not stated) do in these assays?
D2 ag-1: -0.1; D2 antagonist: 25.5; D2 PAM-1: -28.0; D2 PAM-2: -14.0; D2 ag-2: -7.2

Results for CC1(C)CC(=O)C=C(c2ccc3ccccc3c2)C1 ?
D2 PAM-1: -8.2; D2 PAM-2: 3.6; D2 ag-2: -0.1; D3 ag: -1.9%; D2 ag-3: 3.5%

What do the screens show for `CCCCN(C(=S)Nc1ccccc1)C1CCS(=O)(=O)C1` (configuration not stated)?
D2 ag-1: -0.6; D2 antagonist: 1.6; D2 PAM-1: 8.6; D2 PAM-2: 19.8; D2 ag-2: -1.9

How did c1ccc(N2CCN(Cc3cn4cccnc4n3)CC2)cc1 do in these assays?
D2 ag-1: 53.0*; D2 antagonist: 48.5*; D2 PAM-1: -4.5; D2 PAM-2: -24.0; D2 ag-2: 0.0; D3 ag: 1.3%; D2 ag-3: 23.2%

What do the screens show for `O=C(O)c1ccc(CSc2nc3ccccc3c(=O)n2-c2ccccc2)cc1`?
D2 ag-1: 58.0*; D2 antagonist: 48.3*; D2 PAM-1: 26.2; D2 PAM-2: -18.0; D2 ag-2: 5.6; D3 ag: 0.5%; D2 ag-3: -2.6%

What do the screens show for `CCOc1ccc(-c2c(C#N)c(N)nc3sc(C(=O)c4ccccc4)c(N)c23)cc1`?
D2 ag-1: 0.6; D2 antagonist: 13.2; D2 PAM-1: -11.3; D2 PAM-2: -11.6; D2 ag-2: -3.7

How did O=C(Cn1c(=O)[nH]c2ccccc2c1=O)N1CCN(Cc2ccc3c(c2)OCO3)CC1 do in these assays?
D2 ag-1: 1.0; D2 antagonist: 4.5; D2 PAM-1: -21.1; D2 PAM-2: 0.7; D2 ag-2: 0.9

Results for COc1cc(C(=S)N2CCOCC2)cc(OC)c1OC(=O)c1ccc(C)cc1 ?
D2 ag-1: -0.3; D2 antagonist: 27.0; D2 PAM-1: -2.4; D2 PAM-2: 4.8; D2 ag-2: -5.6; D3 ag: 0.9%; D2 ag-3: 1.9%

How did COc1ccc(NC(=O)CN(C)C(=O)Cc2n[nH]c(=O)c3ccccc23)cc1 do in these assays?
D2 PAM-1: -2.0; D2 ag-2: -0.5

Results for COc1ccc(C2=NOC3(CC(=O)N(c4ccc5ccccc5c4)C3=O)C2)c(OC)c1 (configuration not stated) ?
D2 ag-1: 6.4; D2 antagonist: 13.5; D2 PAM-1: 4.5; D2 PAM-2: 3.4; D2 ag-2: 1.3; D3 ag: 5.2%; D2 ag-3: 0.8%

How did O=C(c1cccnc1)N1CCN(Cc2ccc3c(c2)OCO3)CC1 do in these assays?
D2 ag-1: -0.2; D2 antagonist: -7.4; D2 PAM-1: -19.4; D2 PAM-2: -3.5; D2 ag-2: -1.9

Bioassay records (PubChem BioAssay)
